Assay outcomes: PubChem, Broad Institute
MITF TRPM1 HTS: activators of MITF-driven TRPM1 promoter activity in SK-MEL-5 cells. SK-MEL-5 TRPM1-promoter luciferase, 24 h; % of positive control, neutral wells = 0. activation, % at 12.5 µM. 0.75% of 300,000 active. AID 588334;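 active means mean activation of at least 80% with every replicate also reaching 80%; inconclusive means mean reaches 80% but some replicate falls short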
F508del corr: correctors of CFTR F508del function in bronchial epithelial cells | CFBE cells, YFP halide quenching; stimulated with forskolin plus potentiator P3; % fluorescence drop versus neutral controls | activity (quench increase), % at 7.58 µM | 0.36% of 350,000 active;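 active means mean added fluorescence quench of at least 8% versus neutral control, with both replicates also reaching 8%; inconclusive means only one of the mean or replicate conditions met; inactive means mean below 8% and not both replicates reaching 8%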;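 further: cells transiently co-express mutant CFTR-F508del with the halide-sensitive YFP; corrector assay measuring rescue of mutant channel to the surface after 24 h compound exposure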
Env fusion inh: blocks HIV Env-driven cell-cell fusion; HeLa-JRFL Env/CEM21 cell fusion, luciferase; inhibition, % at 12.3 µM; 1.1% of 360,000 active; AID 651610;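 active means mean replicate inhibition score of at least 50 and every replicate individually at or above 50; inconclusive means only one of the two criteria met; inactive means mean below 50 and not all replicates reaching 50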
INS-1E GSIS act: GLuc luminescence reporter in INS-1E cells, primary screen for activators of glucose-dependent secretion of insulin; INS-1E GLuc reporter insulin secretion, 2-3 h; activation, % at 16.6 µM; 0.61% of 370,000 active;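 active means lowest replicate activation of at least 40%, so every replicate reaches that level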
Wnt act: Wnt/beta-catenin pathway activation. 1.2% of 300,000 active. AID 743398. activation, % at 9.35 µM. Wnt/beta-catenin reporter cell assay, activator, plate reader; in the data active means activation above about 30%, passing the limit was not always enough; inconclusive means no clear call, values can overlap the other calls
Hits are given with their value; i = inactive; ? = inconclusive; nt = no result given; [ ] = dose if it differs, or a comment. In the library only some 2.7% were active in any assay of this set; here they are far more common.

SMILES	MITF TRPM1 HTS	F508del corr	Env fusion inh	INS-1E GSIS act	Wnt act
COc1cccc(/C=C(\C(=O)O)c2ccccc2)c1	i	i	i	nt	i
Cc1ccc(S(=O)(=O)N[C@H](C(=O)OCC(=O)NC(=O)C2CCCCC2)C(C)C)cc1	i	12	i	i	i
Cc1ccc(S(=O)(=O)N[C@H]2CC[C@H](CCNC(=O)c3ccccc3F)O[C@@H]2CO)cc1	nt	i	i	i	nt
C[C@H](CO)N1C[C@H](C)[C@@H](CN(C)C(=O)C2CCOCC2)Oc2ncc(-c3ccccc3)cc2C1=O	nt	i	i	i	nt
COc1ccc(NC(=O)N(C)C[C@@H]2Oc3ccc(NS(=O)(=O)c4ccc(F)cc4)cc3C(=O)N([C@@H](C)CO)C[C@H]2C)cc1	nt	i	nt	i	nt
COC(=O)c1scc(C)c1NC(=O)CC1NCCNC1=O (stereo not given)	nt	i	i	60	i
Cc1cc2ncc(-c3cccc(Cl)c3)cn2n1	i	i	i	i	i
CCOC(=O)c1ccc(NC(=O)Nc2ccccn2)cc1	101.6	i	i	i	i
CCC(=O)Nc1ccc(Cl)c(NC(=S)NC(=O)COc2ccc(Cl)cc2)c1	i	nt	i	44	i
C=CCOc1ccc(/C=C2\SC(=S)N(N3CCOCC3)C2=O)cc1	nt	i	i	i	42
COc1cccc2c1C(=O)c1c(O)c3c(c(O)c1C2=O)C[C@@](O)(C(C)=O)C[C@@H]3O[C@H]1C[C@H](N)[C@H](O)[C@H](C)O1	i	75.4	nt	nt	i
COC(=O)C[C@H]1C=C[C@@H](NC(=O)c2ccccc2)[C@H](CO)O1	nt	i	i	i	nt
CN(C)CC(=O)Nc1ccc2c(c1)[C@@H]1C[C@H](CC(=O)N(C)C)O[C@H](CO)[C@@H]1O2	nt	i	nt	i	nt
C=CCn1c(SC2CCOC2=O)nc2sc(CC)cc2c1=O (stereo not given)	i	nt	nt	59	nt
CO[C@@H]1CN(C)C(=O)c2ccc(NC(C)=O)cc2OC[C@H](C)N(CCc2ccccc2)C[C@H]1C	nt	i	nt	i	nt
[O-][n+]1ccccc1/C=C/c1ccccc1	i	i	i	i	i
O=C(Cc1ccccc1)Nc1ccc(NC(=O)c2ccco2)nc1	nt	nt	i	nt	40
C[C@H](O)C#Cc1cnc2c(c1)C(=O)N([C@@H](C)CO)C[C@H](C)[C@H](CN(C)C(=O)Cc1ccccn1)O2	nt	i	i	i	nt
C[C@@H]1CN([C@@H](C)CO)C(=O)c2cc(NC(=O)C3CC3)ccc2O[C@@H]1CN(C)C(=O)Nc1ccc2c(c1)OCO2	nt	i	i	i	nt
CCOC(=O)c1c(C)cc2c(CO)n[nH]c(=O)c2c1C	nt	i	56	i	i
Cc1nccn1C(c1ccccc1)c1ccccc1	i	i	i	i	35
Cc1cc(C)cc(N=c2c([N+](=O)[O-])nn(-c3ccc4c(c3)OCCO4)n2O)c1	i	i	65	i	i
c1ccc(-c2nc(-c3ccc(-c4ccon4)s3)no2)cc1	i	i	i	i	36
O=C(C1CC1)N1[C@H](CO)[C@H]2c3ccccc3NC[C@H]21	nt	i	nt	i	nt
CC(=O)Nc1cccc(C(=O)OCC(=O)c2ccccc2Cl)c1	i	i	i	i	46.7
SMILES	MITF TRPM1 HTS	F508del corr	Env fusion inh	INS-1E GSIS act	Wnt act
COC(=O)c1cc(C)nc(Nc2nc(C(N)Cc3ccc(F)cc3)cs2)n1 (stereo not given)	nt	i	i	nt	i
O=C1C(C=Nc2ccccc2O)=C(O)c2ccccc21	i	i	nt	i	36
COc1ccc(-c2cc(=O)n(-c3nc4ccccc4[nH]3)[nH]2)cc1	i	nt	66.1	nt	nt
Cc1noc(C)c1NC(=O)Nc1ccc2c(c1)C(=O)N([C@@H](C)CO)C[C@@H](C)[C@@H](CN(C)Cc1ccc(C(F)(F)F)cc1)OCCCC[C@@H](C)O2	nt	i	i	i	nt
COc1ccc(CN(C)C[C@@H]2OCCCC[C@H](C)Oc3ccc(NS(=O)(=O)c4ccc(Cl)cc4)cc3C(=O)N([C@H](C)CO)C[C@@H]2C)cc1	nt	i	i	i	nt
C[C@H](CO)N1C[C@H](C)[C@@H](CN(C)C(=O)C2CCCCC2)Oc2ncc(-c3ccccc3)cc2C1=O	nt	i	i	i	nt
COc1ccc(NC(=O)N2CCC3(CC2)CN(CC2CC2)[C@H](CO)c2c3c3ccc(OC)cc3n2C)cc1	nt	i	nt	i	nt
CC(C)NC(=O)Nc1ccc2c(c1)C(=O)N([C@@H](C)CO)C[C@H](C)[C@@H](CN(C)CC1CCCCC1)OCCCC[C@@H](C)O2	nt	i	i	i	nt
Cc1nc(NC(=O)c2csc3ccccc23)sc1C	i	nt	i	i	42
COc1cc(C(=O)N2CCC(C(N)=O)CC2)ccc1OCc1c(C)noc1C	i	9.4	i	nt	i
Cc1ccc(NC(=O)c2cc(-c3cc(Cl)ccc3C)n[nH]2)cc1NS(C)(=O)=O	nt	i	65.0	i	i
C[C@@H]1CN([C@@H](C)CO)C(=O)c2c(c3ccccc3n2C)-c2ccccc2CO[C@H]1CN(C)Cc1ccc(C(=O)O)cc1	nt	i	nt	i	nt
C[C@@H]1CN([C@H](C)CO)C(=O)c2cccc(NC(=O)Nc3ccc(C(F)(F)F)cc3)c2O[C@H]1CN(C)C(=O)Nc1cccc2ccccc12	nt	i	78[16.7 µM]	i	nt
O=C(Nc1ccc(NC(=O)C2CCCCC2)cn1)c1ccco1	i	nt	nt	nt	nt
CN(C)c1ccc(C#Cc2ccc3cc(CCO)oc(=O)c3c2)cc1	127.7	nt	nt	nt	nt
Cc1nc(N2[C@H](CO)[C@H](c3ccccc3)[C@H]2CNCC2CCCC2)sc1C	nt	i	nt	i	nt
Cc1ccc([N+](=O)[O-])cc1NC(=O)C(Sc1ccccc1)c1ccccc1 (stereo not given)	i	nt	67	i	nt
CCCCCn1c(=O)[nH]c2cc(C(=O)N3CCN(Cc4ccc5c(c4)OCO5)CC3)ccc2c1=O	nt	nt	67	nt	i
C[C@@H]1CN([C@@H](C)CO)C(=O)c2cc(NC(=O)CCCN(C)C)ccc2O[C@@H]1CN(C)C(=O)Nc1ccc2c(c1)OCO2	nt	i	nt	i	nt
CC1C(=O)N(Cc2cn(CCC3OCCCO3)nn2)CCS(=O)(=O)N1Cc1ccc(-c2ccc(Cl)c(Cl)c2)cc1 (stereo not given)	nt	i	64	nt	i
Cc1cc2nc(-c3ccccc3)c(Cc3cccc(F)c3)n2c(C)c1Br	nt	i	73.9	i	i
O=C(NN=C(c1ccccc1)c1ccccn1)c1ccccc1	i	i	i	nt	i
COc1ccc(C2=Nn3c(nnc3-c3ccncc3)SC2)cc1	nt	nt	96.2	nt	nt
COc1cccc(CN(Cc2ccco2)S(=O)(=O)c2ccc(S(=O)(=O)NCc3ccccc3)cc2)c1OC	i	nt	?	i	nt
CC(C)[C@H](CN(N=O)[C@@H](Cc1ccccc1)CN(C)N=O)N(CCc1ccccc1)N=O	i	i	68	i	i
SMILES	MITF TRPM1 HTS	F508del corr	Env fusion inh	INS-1E GSIS act	Wnt act
CC(O)c1nc2ccccc2n1C/C=C/c1ccccc1 (stereo not given)	nt	nt	i	nt	nt
CC(=O)c1ccc(NC(=O)COC(=O)C2CC3C=CC2C3)cc1 (stereo not given)	i	i	nt	i	43
Cc1ccc(-c2cnc3c(c2)C(=O)N([C@@H](C)CO)C[C@H](C)[C@@H](CN(C)S(C)(=O)=O)O3)cc1	nt	i	i	i	nt
COc1ccc(CCNC(=O)C(=O)c2c[nH]c3ccccc23)cc1OC	nt	i	i	i	i
O=C(N/N=C/c1c(O)ccc2ccccc12)c1ccc(CO)nc1	nt	14	i	nt	i
O=C(C[C@@H]1C[C@H]2c3cc(NS(=O)(=O)c4ccc(F)cc4)ccc3O[C@H]2[C@H](CO)O1)NCC1CC1	nt	i	i	i	nt
Cc1ccc(C(=O)Cn2cnc3ccccc3c2=O)cc1	89	nt	nt	nt	i
COc1ccccc1-c1ccc(C2[C@H]3CNC[C@@H]2N3Cc2cc(-c3ccccc3)on2)cc1 (stereo not given in full)	nt	i	nt	i	nt
CCOC(=O)Cc1n[nH]c(=O)c2ccccc12	i	i	i	i	i
CC(=O)c1ccc(-c2cnc3c(NC=O)cc(-c4ccc(C(=O)NC5CC5)cc4)cn23)cc1	nt	i	i	i	i
